Reference: PubChem BioAssay (NCATS)
“And” between values parts separate entries of the source, which are not always exact repeats. Equal values may be shown once. Records with an inconclusive call do not appear. More than one record can exist for a structure, and the calls need not agree. The source made the active and inactive calls. Calls come from the whole dose curve; as a rule, active = well fitted curve in the direction sought with a large enough effect; inconclusive = small, poorly fitted or top-dose-only effect, or another doubt; inactive = no such curve, though single readings can be large; an effect the other way counts as inactive or inconclusive.

How the values were obtained:
[1] = qHTS assay for measurement of the activity of small molecule inhibitors on Zika virus induced Caspase-3 activity in human iPSC derived neural progenitor cells (hNPCs) (AID 1224857); note: nearly all actives have a fitted effect of over 65% in size
In short: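 Quantitative HTS format: human iPSC neural progenitors, 1 h compound pretreatment, ZIKV 2 FFU/cell for 6 h at 37 C. Percent inhibition derived from luminescent caspase-3/7 signal between uninfected and infected controls.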

[2] = qHTS assay for measurement of the activity of small molecule inhibitors on Zika virus induced Caspase-3 activity in human astrocytoma cells (AID 1224859)
In short: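 Readout is luminescence from Caspase-Glo 3/7 added after a 6 h ZIKV infection (2 FFU/cell) of compound-pretreated (1 h) SNB-19 cells; data expressed as % inhibition versus uninfected and infected wells.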

[3] = qHTS Screen of the MIPE 4.0 Collection Against Ewings Sarcoma (TC71) (AID 1259253); note: nearly all actives have a fitted effect of over 40% in size; note: potency is the fitted concentration of half-maximal effect
In short: (§1)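 CellTiter-Glo luminescence after 48 h compound exposure (titration) gave viability; percent activity used DMSO-treated cells as no inhibition and medium-only wells as full inhibition. Cells grown in RPMI/5% FBS, dosed 4 h post-seeding.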

[4] = qHTS Screen of the MIPE 4.0 Collection Against Ewings Sarcoma (EW8) (AID 1259255); note: nearly all actives have a fitted effect of over 35% in size; note: potency is the fitted concentration of half-maximal effect
In short: as §1

[5] = qHTS Screen of the MIPE 4.0 Collection Against Ewings Sarcoma (TC32) (AID 1259256); note: nearly all actives have a fitted effect of over 45% in size; note: potency is the fitted concentration of half-maximal effect
In short: as §1

[6] = P-glycoprotein substrates identified in KB-3-1 adenocarcinoma cell line, qHTS therapeutic library screen (AID 1346986); note: nearly all actives have a fitted effect of over 60% in size
In short: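 Dose-response cytotoxicity, KB-3-1 vs P-gp-high KB-8-5-11, no colchicine in assay medium. Read: CellTiter-Glo at 72 h.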

[7] = P-glycoprotein substrates identified in KB-8-5-11 adenocarcinoma cell line, qHTS therapeutic library screen (AID 1346987); note: nearly all actives have a fitted effect of over 65% in size; note: potency is the fitted concentration of half-maximal effect
In short: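 In this qHTS, P-gp-rich KB-8-5-11 cells received library compounds across a concentration range. Viability was quantified by luminescence after 72 h at 37 degree C.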

[8] = NS1 protein of Zika virus - qHTS assay to identify small molecule inhibitors in human HEK 293 cells (AID 1347053); note: nearly all actives have a fitted effect of over 55% in size; note: potency is the fitted concentration of half-maximal effect
In short: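 Readout was TR-FRET using paired anti-NS1 antibodies after 24 h infection of HEK 293 cells with ZIKV MR766 (MOI = 0.5). Compound preceded virus by 1 h; reduced signal reflects lower NS1 expression.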

[9] = Identifying Small Molecule Inhibitors of Pancreatic Cancer Stem Cells (SN12C, Adherent) (AID 1259358);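 note: cell survival measured after 48 h of compound exposure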; note: potency is the fitted concentration of half-maximal effect
In short: (§2)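 Cytotoxicity read by CellTiter-Glo luminescence after 48 h compound exposure at 37C; percent activity scaled between DMSO-treated cells and cell-free wells. Spheroid formats used cells pre-formed 14 days in stem cell media on hydrogel.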

[10] = Identifying Small Molecule Inhibitors of Pancreatic Cancer Stem Cells (SN12C, Spheroid) (AID 1259360); conditions: Potency: SN12C spheroid viability; note: potency is the fitted concentration of half-maximal effect
In short: (§3)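 Adherent (2D) versus sphere (3D) formats; spheres generated 14 d in SCM beforehand. Compound transferred by pin tool after 4 h, 48 h incubation, CellTiter-Glo endpoint.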

[11] = qHTS Screen of the MIPE 4.0 Collection Against Ewings Sarcoma (RDES) (AID 1259252); note: potency is the fitted concentration of half-maximal effect; nearly all actives have a fitted effect of over 35% in size
In short: as §1

[12] = Identifying Small Molecule Inhibitors of Pancreatic Cancer Stem Cells (A2780, Spheroid) (AID 1259357); conditions: Potency: A2780 spheroid viability;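 note: potency is the fitted concentration of half-maximal effect; compound exposure lasted 48 h before the ATP luminescence read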
In short: as §3

[13] = Identifying Small Molecule Inhibitors of Pancreatic Cancer Stem Cells (A278, Adherent) (AID 1259361); note: nearly all actives have a fitted effect of over 35% in size
In short: as §2

[14] = Identifying Small Molecule Inhibitors of Pancreatic Cancer Stem Cells (Panc1, Spheroid) (AID 1259359);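 note: potency is the fitted concentration of half-maximal effect; compound exposure lasted 48 h before reading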
In short: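 Spheroids grown 14 days in stem cell media on hydrogel-coated nonadherent plates; 2D lines seeded directly. Compounds added after 4 h attachment, 48 h at 37C, 5% CO2; CellTiter-Glo luminescence normalized to DMSO (no inhibition) and no-cell wells (full inhibition).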

Row | Compound | Potency [1] | Potency [2] | Potency [3] | Potency [4] | Potency [5] | Potency [6] | Potency [7] | Potency [8] | Potency [9] | Potency [10] | Potency [11] | Potency [12] | IC50 (viability decrease) [13] | Potency [14]
1 | CCOC(=O)C1=C(C)NC2=C(C(=O)CC(C)(C)C2)C1c1ccc(-c2ccccc2)cc1 (centres undefined) | inactive | inactive | 26400 nM (active) | 29600 nM (active) | 23500 nM (active) | inactive | inactive and 23.1 µM (active) | 10500 nM (active) | – | – | – | – | – | –
2 | CCCCCN(CCC12CC3CC(CC(C3)C1)C2)C(=O)NCCCc1ccncc1 | inactive | inactive | 18700 nM (active) | 18700 nM (active) | – | – | 16.4 µM (active) | inactive | inactive | inactive | – | – | – | –
3 | CC(C)c1cc(-c2n[nH]c(=O)n2-c2ccc3c(ccn3C)c2)c(O)cc1O | inactive | inactive | 66.2 nM (active) | 66.2 nM (active) | – | – | 0.0935 µM (active) | inactive | – | – | – | – | – | –
4 | CN(C)CC(C)(C)CNc1nn2c(-c3ccccc3)nnc2cc1C1CCC1 | inactive | inactive | 1050 nM (active) | 469 nM (active) | 469 nM (active) | inactive | inactive | inactive | – | – | – | – | – | –
5 | C=CC(=O)Nc1cc2c(Nc3ccc(F)c(Cl)c3)ncnc2cc1OCCCN1CCOCC1 | – | inactive | 14800 nM (active) | 16600 nM (active) | 14800 nM (active) | inactive | 18.4 µM (active) | – | 23500 nM (active) | 20900 nM (active) | 20900 nM (active) | 23500 nM (active) | 16600 nM (active) | –
6 | CC(C)c1cc(C(=O)N2Cc3ccc(CN4CCN(C)CC4)cc3C2)c(O)cc1O | inactive | inactive | 235 nM (active) | 372 nM (active) | 209 nM (active) | – | 0.092 µM (active) | – | – | – | – | – | – | –
7 | Cc1[nH]nc2ccc(-c3cncc(OC[C@@H](N)Cc4ccccc4)c3)cc12 | inactive | inactive | 1480 nM (active) | 833 nM (active) | – | – | 2.35 µM (active) and 1.16 µM (active) | 8330 nM (active) | 7430 nM (active) | 18700 nM (active) | – | – | 935 nM (active) | 9350 nM (active)
8 | CC(O)C1C(=O)N2C(C(=O)O)=C(SC3CNC(C(=O)N(C)C)C3)C(C)C12 (centres undefined) | inactive | inactive | inactive | inactive | inactive | inactive | inactive | inactive | – | – | – | – | – | –
9 | Cc1cn2c(-c3cn[nH]c3)cnc2c(Nc2ccc(C(=O)N3CCNCC3)cc2F)n1 | inactive | inactive | 18700 nM (active) | 16600 nM (active) | – | – | inactive | inactive | 20900 nM (active) | – | – | – | – | –
10 | COc1cc(=C2C=c3ccccc3=N2)[nH]c1=Cc1[nH]c(C)cc1C | – | inactive | 469 nM (active) | 2350 nM (active) | – | – | 2.96 µM (active) | – | – | – | 1870 nM (active) | 20900 nM (active) | 14800 nM (active) | 1480 nM (active)
11 | O=C(Nc1ncc(-c2cc(C(F)F)nn2-c2c(Cl)cccc2Cl)s1)C1CC1 | – | inactive | 743 nM (active) | 469 nM (active) | – | – | 662 nM (active) and 731 nM (active) | 1050 nM (active) | – | – | 418 nM (active) | – | – | –
12 | Cc1c(CN2CCN(S(C)(=O)=O)CC2)sc2c(N3CCOCC3)nc(-c3cnc(N)nc3)nc12 | – | inactive | 66.2 nM (active) | 66.2 nM (active) | – | – | 41.8 nM (active) and 291 nM (active) | – | – | – | 59 nM (active) | – | – | –
13 | OCc1ccc(-c2ccc(-c3ccc(CO)s3)o2)s1 | – | inactive | 26400 nM (active) | 7.4 nM (active) | 18700 nM (active) | – | inactive and 3.17 µM (active) | inactive | – | – | – | – | – | –
14 | OCCCNc1cc(-c2ccnc(Nc3cccc(Cl)c3)n2)ccn1 | – | inactive | 118 nM (active) | 148 nM (active) | 166 nM (active) | – | 83.3 nM (active) and 146 nM (active) | 418 nM (active) | – | – | 166 nM (active) | – | – | –
